Rows were chosen to be rich in hits. Some 4.1% of all compounds tested hit in one or more screens of this group.
Bfl-1 A1 inh – caspase 3/7 activation in MEF A1-2A-BIM cells, primary screen, A1 inhibitor project, cell-based, luminescence, HTS. Caspase-Glo 3/7 luminescence, 3 h; percent of clofoctol response, vehicle zero. caspase activation, % (concentration not given with the values). hit rate 0.066% among 330,000;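 active = over half of replicate activation scores above 10%, or exactly half above 10 with the replicate mean above 10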
CSC inhib – cancer stem cell viability inhibitors, primary screen, luminescence; cancer stem cell-like cells viability; inhibition, % at 7.5 µM; hit rate 1.1% among 300,000; in the data active = inhibition above about 75%; tested in HMLE shEcad cells
Beta apoptosis – inhibitors of cytokine-induced beta cell apoptosis, primary screen, luminescence; INS-1E cytokine-induced death, ATP luminescence, 48 h; percent of positive-control rescue, neutral wells zero; hit rate 0.8% among 300,000; protection from apoptosis, % (test concentration not listed);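 active = Every replicate reaches about 75%, or at least half do and their mean reaches it too, limit read from the data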;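 note: 0% = cytokine-treated negative control wells and 100% = positive control rescue; higher means more ATP so stronger rescue from cytokine killing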
aSyn 5UTR inh – MLPCN primary screen, SNCA 5' untranslated region. alpha-synuclein 5'UTR reporter, inhibitor activity. inhibition, % (tested at 7.5 µM). hit rate 0.82% among 300,000; in the data active = inhibition above about 60%;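 note: H4 neuroglioblastoma cells stably carrying SNCA 5'UTR luciferase fusion; 0% = DMSO wells and 100% = positive control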
Mdm2-MdmX inh – inhibitors of human Mdm2-MdmX association, primary screen, cell-based, luminescence, split luciferase, SaOS-2, uHTS; SaOS-2 split-luciferase Mdm2/MdmX complementation; inhibition, % at 8 µM; Protein Mdm4 (Homo sapiens) + E3 ubiquitin-protein ligase Mdm2 (Homo sapiens), …; hit rate 3% among 330,000;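 active = inhibition of at least 50% at 8 µM in the primary screen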
Mdm2 MdmX conf – Mdm2-MdmX complex disruptors, retested hits, confirmation, luminescence, single concentration | shares compounds with Mdm2-MdmX inh | Mdm2-MdmX binding, luminescent assay | inhibition, % at 8 µM | hit rate 55% among 10,000 | AID 489028, 2010; in the data active = inhibition above about 40%
FLuc counter – full-length luciferase signal inhibition, confirmation, counter-screen for Mdm2/MdmX interaction inhibitor project, cell-based, single concentration, SaOS-2 | SaOS-2 full-length luciferase counterscreen, luminescence | inhibition, % at 8 µM | shares compounds with Mdm2-MdmX inh | hit rate 77% among 6,200 | AID 504607, 2011;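 active = mean inhibition at 8 µM reaching about 37%, which flags the compound as non-specific, limit read from the data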;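 note: p53-null SaOS-2 cells with luciferase driven by a doxycycline-inducible promoter; compound on cells about two nights before reading with doxycycline added after day one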
Numbers without * were called inactive.

`CCC(C(=O)NCCc1c[nH]c2cc(OC)ccc12)c1ccccc1` (centres undefined) gave Bfl-1 A1 inh -1, CSC inhib -6, Beta apoptosis -3, aSyn 5UTR inh -8 and Mdm2-MdmX inh 18.
CCN(CC)S(=O)(=O)c1cc(NC(=O)C(C)OC(=O)c2[nH]c(C)c(C(C)=O)c2C)ccc1C (centres undefined) was read as Bfl-1 A1 inh 0, CSC inhib -7, Beta apoptosis 17, aSyn 5UTR inh 14, Mdm2-MdmX inh 51*, Mdm2 MdmX conf 41* and FLuc counter 43*.
`Cc1cccc(-c2cc(C(=O)Nc3sc(C)c(C)c3C(N)=O)c3ccccc3n2)c1` gave Bfl-1 A1 inh 0, CSC inhib 37, Beta apoptosis 18, aSyn 5UTR inh 43 and Mdm2-MdmX inh 23.
Screening CC(C)C(=O)NC(c1ccco1)c1ccc2cccnc2c1O (centres undefined) returned Bfl-1 A1 inh -1, CSC inhib -7, Beta apoptosis 117*, aSyn 5UTR inh 63*, Mdm2-MdmX inh 82*, Mdm2 MdmX conf 64* and FLuc counter 24.
Screening C=C1C(=O)O[C@H]2C[C@]3(C)C([C@@H](OC(=O)/C(C)=C/C)[C@H]12)[C@](C)(O)CC[C@H]3O (some centres undefined) returned Bfl-1 A1 inh 0, CSC inhib 10, Beta apoptosis -32, aSyn 5UTR inh -2 and Mdm2-MdmX inh 12.
COc1ccc(CCN(C)c2ncnc3sccc23)cc1OC was read as Bfl-1 A1 inh 0, CSC inhib -11, Beta apoptosis -5, aSyn 5UTR inh 11 and Mdm2-MdmX inh 30.
For COc1ccc(NC(=O)c2cccc(NC(=O)c3ccccc3)c2)cc1 the results were Bfl-1 A1 inh -2, CSC inhib 8, Beta apoptosis 5, aSyn 5UTR inh -38 and Mdm2-MdmX inh -11.
`O=S(=O)(c1ccc(F)cc1)N1CCC2(CC1)OCCN2S(=O)(=O)c1cccs1` gave Bfl-1 A1 inh 1, CSC inhib 0, Beta apoptosis 5, aSyn 5UTR inh -6 and Mdm2-MdmX inh 18.
COc1ccc(OC)c(-c2cc(C(=O)Nc3ccc(F)cc3F)no2)c1 was read as Bfl-1 A1 inh 0, CSC inhib 18, Beta apoptosis -8, aSyn 5UTR inh -2, Mdm2-MdmX inh 58* and Mdm2 MdmX conf 14.
`O=C(NCCCCl)C1CC(=O)N(CCc2ccc(F)cc2)C1` (centres undefined) gave Bfl-1 A1 inh 1, CSC inhib -20, Beta apoptosis -2, aSyn 5UTR inh -6 and Mdm2-MdmX inh 22.
`CCC(C)NS(=O)(=O)c1ccc(NC(=O)C(Sc2ccccc2)c2ccccc2)cc1` (centres undefined) gave Bfl-1 A1 inh 1, CSC inhib 3, Beta apoptosis 19, aSyn 5UTR inh inconclusive, Mdm2-MdmX inh 56*, Mdm2 MdmX conf 44* and FLuc counter 70*.
`Cc1cccc(C(=O)NC2CCN(CC(=O)Nc3ccccc3Cl)CC2)c1` gave Bfl-1 A1 inh 1, CSC inhib -22, aSyn 5UTR inh 14 and Mdm2-MdmX inh 12.
For COc1cccc(/C=C2/Sc3ccc(C(=O)NCCN4CCCC4)cc3NC2=O)c1 the results were Bfl-1 A1 inh 1, CSC inhib 31, aSyn 5UTR inh 8, Mdm2-MdmX inh 58* and Mdm2 MdmX conf 10.
Cn1cnc([N+](=O)[O-])c1S(=O)(=O)c1cccc(Cl)c1 was read as Bfl-1 A1 inh 7.8*, CSC inhib 33, Beta apoptosis -20, aSyn 5UTR inh -3, Mdm2-MdmX inh 68*, Mdm2 MdmX conf 34 and FLuc counter 21.
`O=C(Nc1nc(-c2ccccn2)cs1)c1ncc(Cl)c(Cl)c1Cl` gave Bfl-1 A1 inh 0, CSC inhib -12, Beta apoptosis 16, aSyn 5UTR inh -54, Mdm2-MdmX inh 74* and Mdm2 MdmX conf 35.
For O=C(NC(=S)Nc1cccc(Cl)c1N1CCCCC1)c1ccc2c(c1)OCCO2 the results were Bfl-1 A1 inh 0, CSC inhib 82*, Beta apoptosis 16, aSyn 5UTR inh -36, Mdm2-MdmX inh 61*, Mdm2 MdmX conf 63* and FLuc counter 57*.
`Cc1cccc(N2CCN(C(=O)c3cc(S(=O)(=O)N4CCOCC4)cn3C)CC2)c1C` gave Bfl-1 A1 inh 0, CSC inhib -6, Beta apoptosis -4, aSyn 5UTR inh -15 and Mdm2-MdmX inh 28.
O=C(COc1ccccc1)NC1CCCCCCC1 was read as Bfl-1 A1 inh 0, CSC inhib -2, Beta apoptosis -2, aSyn 5UTR inh -67 and Mdm2-MdmX inh 24.
Screening CC(C)Oc1ccc(C(CCNCc2ccc(O)cc2)c2ccccc2)cc1 (centres undefined) returned Bfl-1 A1 inh 1, CSC inhib 38, Beta apoptosis 63, aSyn 5UTR inh 7, Mdm2-MdmX inh 91*, Mdm2 MdmX conf 70* and FLuc counter 58*.
`CCN(CC)CCN(C(=O)CCS(=O)(=O)c1ccccc1)c1nc2c(C)cc(C)cc2s1` gave Bfl-1 A1 inh 1, CSC inhib -1, Beta apoptosis 2, aSyn 5UTR inh -5, Mdm2-MdmX inh 51*, Mdm2 MdmX conf 37 and FLuc counter 87*.
Screening CC(=O)Nc1ccc(NC(=O)c2cccc(-c3cc4ccccc4oc3=O)c2)cc1 returned Bfl-1 A1 inh -1, CSC inhib -10, Beta apoptosis 0, aSyn 5UTR inh -30 and Mdm2-MdmX inh -15.
`COc1cccc(Nc2nc(-c3ccccc3O)nc3ccccc23)c1` gave Bfl-1 A1 inh 0, CSC inhib 8, Beta apoptosis 8, aSyn 5UTR inh -1 and Mdm2-MdmX inh 25.
For CCN(CC)c1ccc(/C=N/n2nnnc2N)c(O)c1 the results were Bfl-1 A1 inh 0, CSC inhib 25, Beta apoptosis 4, aSyn 5UTR inh -89 and Mdm2-MdmX inh 48.
For Cc1ccc(C)c(C(=O)c2ccccc2NC(=O)c2ccccn2)c1 the results were Bfl-1 A1 inh -1, CSC inhib 70, Beta apoptosis 3, aSyn 5UTR inh -11, Mdm2-MdmX inh 57*, Mdm2 MdmX conf 58* and FLuc counter 73*.
CC(=O)c1nn(-c2cccc(Br)c2)cc1C(=O)c1ccc(Br)cc1 was read as Bfl-1 A1 inh 0, CSC inhib -2, Beta apoptosis 13, aSyn 5UTR inh 30, Mdm2-MdmX inh 56* and Mdm2 MdmX conf -7.
`Cc1ccccc1Nc1c(-c2cccnc2)nc2ccccn12` gave Bfl-1 A1 inh 1, CSC inhib 1, Beta apoptosis -21, aSyn 5UTR inh 32 and Mdm2-MdmX inh 29.
`Clc1ccc(-n2ncc3c(N4CCCC4)ncnc32)cc1` gave Bfl-1 A1 inh -1, CSC inhib 2, Beta apoptosis -1, aSyn 5UTR inh 92*, Mdm2-MdmX inh 51*, Mdm2 MdmX conf 66* and FLuc counter 168*.
`CCCN1CCc2c(sc(NC(=O)c3ccc(S(=O)(=O)N(C)c4ccccc4)cc3)c2C(N)=O)C1` gave Bfl-1 A1 inh 1, CSC inhib 10, Beta apoptosis 8, aSyn 5UTR inh -14 and Mdm2-MdmX inh 16.
